In the supplement of paper PMC7411054:
Structures can show the parent of a compound that is named as a salt.

What was measured:
Details in all cases: treatment time: 24 h
A549-ACTB-RAB5A [1] = assay: phenotypically active (imaging signature differs from DMSO and reproducible) at any of 0.3-9 uM (binary (1 = active, 0 = inactive)); higher = active
Method in brief: (§1)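 Phenotypic activity depended on meeting both a deviation and a reproducibility criterion. The fifteen gene-edited A549, HepG2 and WPMY1 reporter lines were treated at 0.3, 1, 3 or 9 µM for 24 h, four wells each, then imaged live with features normalised to solvent control wells. Deviation required ≥3 of 4 wells past the 95th percentile of control Euclidean distances, and reproducibility a median replicate Pearson correlation above the 95th percentile of non-replicates.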

A549-CANX-COX4 [2] = assay: as above
Method in brief: as §1

A549-GM130-SQSTM1 [3] = assay: as above
Method in brief: as §1

A549-TP53BP1-CLTA [4] = assay: as above
Method in brief: as §1

A549-TUBA1B-RELA = assay: as above
Method in brief: as §1

HepG2-ACTB-RAB5A [5] = assay: as above
Method in brief: as §1

HepG2-CANX-COX4 = assay: as above
Method in brief: as §1

HepG2-GM130-SQSTM1 = assay: as above
Method in brief: as §1

HepG2-TP53BP1-CLTA = assay: as above
Method in brief: as §1

HepG2-TUBA1B-RELA = assay: as above
Method in brief: as §1

WPMY1-ACTB-RAB5A = assay: as above
Method in brief: as §1

WPMY1-CANX-COX4 = assay: as above
Method in brief: as §1

WPMY1-GM130-SQSTM1 = assay: as above
Method in brief: as §1

WPMY1-TP53BP1-CLTA = assay: as above
Method in brief: as §1

WPMY1-TUBA1B-RELA = assay: as above
Method in brief: as §1

A549-ACTB-RAB5A [6] = assay: lowest phenotypically active concentration; higher = less potent
Method in brief: as §1

A549-CANX-COX4 [7] = assay: as above
Method in brief: as §1

A549-GM130-SQSTM1 [8] = assay: as above
Method in brief: as §1

A549-TP53BP1-CLTA [9] = assay: as above
Method in brief: as §1

HepG2-ACTB-RAB5A [10] = assay: as above
Method in brief: as §1

CCCCCCCCCC(=O)O[C@H]1CC[C@H]2[C@@H]3CCC4=CC(=O)CC[C@@H]4[C@H]3CC[C@]12C [nandrolone-decanoate]
inactive: phenotypically active (A549-ACTB-RAB5A [1]) 0 | phenotypically active (A549-CANX-COX4 [2]) 0 | phenotypically active (A549-GM130-SQSTM1 [3]) 0 | phenotypically active (A549-TP53BP1-CLTA [4]) 0 | phenotypically active (A549-TUBA1B-RELA) 0 | phenotypically active (HepG2-ACTB-RAB5A [5]) 0 | phenotypically active (HepG2-CANX-COX4) 0 | phenotypically active (HepG2-GM130-SQSTM1) 0 | phenotypically active (HepG2-TP53BP1-CLTA) 0 | phenotypically active (HepG2-TUBA1B-RELA) 0 | phenotypically active (WPMY1-ACTB-RAB5A) 0 | phenotypically active (WPMY1-CANX-COX4) 0 | phenotypically active (WPMY1-GM130-SQSTM1) 0 | phenotypically active (WPMY1-TP53BP1-CLTA) 0 | phenotypically active (WPMY1-TUBA1B-RELA) 0

C[C@@]1(CO)[C@H](O)CC[C@@]2(C)[C@H]1CC[C@H]1C[C@@H]3C[C@@]12CC[C@]3(O)CO [Aphidicolin]
≤ 0.3 µM: lowest phenotypically active concentration (A549-ACTB-RAB5A [6]) | lowest phenotypically active concentration (A549-CANX-COX4 [7]) | lowest phenotypically active concentration (A549-GM130-SQSTM1 [8]) | lowest phenotypically active concentration (A549-TP53BP1-CLTA [9]) | lowest phenotypically active concentration (HepG2-ACTB-RAB5A [10])
active: phenotypically active (A549-ACTB-RAB5A [1]) 1 | phenotypically active (A549-CANX-COX4 [2]) 1 | phenotypically active (A549-GM130-SQSTM1 [3]) 1 | phenotypically active (A549-TP53BP1-CLTA [4]) 1 | phenotypically active (A549-TUBA1B-RELA) 1 | phenotypically active (HepG2-ACTB-RAB5A [5]) 1 | phenotypically active (HepG2-CANX-COX4) 1 | phenotypically active (HepG2-GM130-SQSTM1) 1 | phenotypically active (HepG2-TP53BP1-CLTA) 1 | phenotypically active (HepG2-TUBA1B-RELA) 1 | phenotypically active (WPMY1-ACTB-RAB5A) 1 | phenotypically active (WPMY1-CANX-COX4) 1 | phenotypically active (WPMY1-GM130-SQSTM1) 1 | phenotypically active (WPMY1-TP53BP1-CLTA) 1 | phenotypically active (WPMY1-TUBA1B-RELA) 1

CC(C)(O)[C@H]1O[C@H]2CC[C@@]3(C)[C@@](O)(CC[C@H]4Cc5c([nH]c6ccccc56)[C@@]43C)C2=CC1=O [paxilline]
inactive: phenotypically active (A549-CANX-COX4 [2]) 0 | phenotypically active (A549-GM130-SQSTM1 [3]) 0 | phenotypically active (A549-TP53BP1-CLTA [4]) 0 | phenotypically active (A549-TUBA1B-RELA) 0 | phenotypically active (HepG2-CANX-COX4) 0 | phenotypically active (HepG2-GM130-SQSTM1) 0 | phenotypically active (HepG2-TUBA1B-RELA) 0 | phenotypically active (WPMY1-ACTB-RAB5A) 0 | phenotypically active (WPMY1-CANX-COX4) 0 | phenotypically active (WPMY1-TUBA1B-RELA) 0
9 µM: lowest phenotypically active concentration (A549-ACTB-RAB5A [6]) | lowest phenotypically active concentration (HepG2-ACTB-RAB5A [10])
active: phenotypically active (A549-ACTB-RAB5A [1]) 1 | phenotypically active (HepG2-ACTB-RAB5A [5]) 1 | phenotypically active (HepG2-TP53BP1-CLTA) 1 | phenotypically active (WPMY1-GM130-SQSTM1) 1 | phenotypically active (WPMY1-TP53BP1-CLTA) 1

O=C(NCCN1CCC2(CC1)C(=O)NCN2c1cccc(F)c1)c1ccc(F)c(F)c1 [ML 298 hydrochloride]
3 µM: lowest phenotypically active concentration (A549-ACTB-RAB5A [6])
9 µM: lowest phenotypically active concentration (A549-CANX-COX4 [7]) | lowest phenotypically active concentration (A549-GM130-SQSTM1 [8]) | lowest phenotypically active concentration (A549-TP53BP1-CLTA [9]) | lowest phenotypically active concentration (HepG2-ACTB-RAB5A [10])
active: phenotypically active (A549-ACTB-RAB5A [1]) 1 | phenotypically active (A549-CANX-COX4 [2]) 1 | phenotypically active (A549-GM130-SQSTM1 [3]) 1 | phenotypically active (A549-TP53BP1-CLTA [4]) 1 | phenotypically active (A549-TUBA1B-RELA) 1 | phenotypically active (HepG2-ACTB-RAB5A [5]) 1 | phenotypically active (HepG2-GM130-SQSTM1) 1 | phenotypically active (HepG2-TP53BP1-CLTA) 1 | phenotypically active (HepG2-TUBA1B-RELA) 1 | phenotypically active (WPMY1-ACTB-RAB5A) 1 | phenotypically active (WPMY1-CANX-COX4) 1 | phenotypically active (WPMY1-GM130-SQSTM1) 1 | phenotypically active (WPMY1-TUBA1B-RELA) 1
inactive: phenotypically active (HepG2-CANX-COX4) 0 | phenotypically active (WPMY1-TP53BP1-CLTA) 0

COC1=CC(C)=C[C@@H](C)[C@@H](O)[C@@H](C)CC(C)=CC=C[C@H](OC)[C@@H]([C@@H](C)[C@@H](O)[C@H](C)[C@@]2(O)C[C@@H](O)[C@H](C)[C@@H](C(C)C)O2)OC1=O [Bafilomycin A1]
9 µM: lowest phenotypically active concentration (A549-CANX-COX4 [7])
≤ 0.3 µM: lowest phenotypically active concentration (A549-ACTB-RAB5A [6]) | lowest phenotypically active concentration (A549-GM130-SQSTM1 [8])
3 µM: lowest phenotypically active concentration (A549-TP53BP1-CLTA [9]) | lowest phenotypically active concentration (HepG2-ACTB-RAB5A [10])
active: phenotypically active (A549-ACTB-RAB5A [1]) 1 | phenotypically active (A549-CANX-COX4 [2]) 1 | phenotypically active (A549-GM130-SQSTM1 [3]) 1 | phenotypically active (A549-TP53BP1-CLTA [4]) 1 | phenotypically active (A549-TUBA1B-RELA) 1 | phenotypically active (HepG2-ACTB-RAB5A [5]) 1 | phenotypically active (HepG2-CANX-COX4) 1 | phenotypically active (HepG2-GM130-SQSTM1) 1 | phenotypically active (HepG2-TP53BP1-CLTA) 1 | phenotypically active (HepG2-TUBA1B-RELA) 1 | phenotypically active (WPMY1-ACTB-RAB5A) 1 | phenotypically active (WPMY1-CANX-COX4) 1 | phenotypically active (WPMY1-GM130-SQSTM1) 1 | phenotypically active (WPMY1-TP53BP1-CLTA) 1 | phenotypically active (WPMY1-TUBA1B-RELA) 1

CC(C)(C)c1cc(C=C(C#N)C#N)cc(C(C)(C)C)c1O [Malonoben]
active: phenotypically active (A549-ACTB-RAB5A [1]) 1 | phenotypically active (A549-CANX-COX4 [2]) 1 | phenotypically active (A549-GM130-SQSTM1 [3]) 1 | phenotypically active (A549-TP53BP1-CLTA [4]) 1 | phenotypically active (A549-TUBA1B-RELA) 1 | phenotypically active (HepG2-ACTB-RAB5A [5]) 1 | phenotypically active (HepG2-CANX-COX4) 1 | phenotypically active (HepG2-GM130-SQSTM1) 1 | phenotypically active (HepG2-TP53BP1-CLTA) 1 | phenotypically active (HepG2-TUBA1B-RELA) 1 | phenotypically active (WPMY1-ACTB-RAB5A) 1 | phenotypically active (WPMY1-CANX-COX4) 1 | phenotypically active (WPMY1-GM130-SQSTM1) 1 | phenotypically active (WPMY1-TP53BP1-CLTA) 1 | phenotypically active (WPMY1-TUBA1B-RELA) 1
1 µM: lowest phenotypically active concentration (A549-ACTB-RAB5A [6]) | lowest phenotypically active concentration (A549-CANX-COX4 [7]) | lowest phenotypically active concentration (HepG2-ACTB-RAB5A [10])
≤ 0.3 µM: lowest phenotypically active concentration (A549-GM130-SQSTM1 [8])
3 µM: lowest phenotypically active concentration (A549-TP53BP1-CLTA [9])
